Laboratory results as given in PubChem BioAssay AID720648 (The Scripps Research Institute Molecular Screening Center, 2013).
The whole screen tested about 370,000 compounds, of which about 3,100 (0.84%) were called active.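 Rule for the calls: active = inhibition above the mean of compounds lying between control limits plus 3 SD, set per campaign (cut at about 8.5% in these data); inactive = the rest.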 Only a selection was taken, and actives are over-represented in it overall.

biological target: Disintegrin and metalloproteinase domain-containing protein 17 (Homo sapiens) (UniProt P78536); experiment: inhibition of ADAM17 peptide cleavage – biochemical, QFRET, primary screen (AID 720648); conditions: recombinant ADAM17, EDANS/DABCYL FRET peptide cleavage; at 6.95 µM; stronger effect = higher value;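 note: 0% = DMSO-only wells as the low control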
Sequence (P78536 215-824 limits assumed): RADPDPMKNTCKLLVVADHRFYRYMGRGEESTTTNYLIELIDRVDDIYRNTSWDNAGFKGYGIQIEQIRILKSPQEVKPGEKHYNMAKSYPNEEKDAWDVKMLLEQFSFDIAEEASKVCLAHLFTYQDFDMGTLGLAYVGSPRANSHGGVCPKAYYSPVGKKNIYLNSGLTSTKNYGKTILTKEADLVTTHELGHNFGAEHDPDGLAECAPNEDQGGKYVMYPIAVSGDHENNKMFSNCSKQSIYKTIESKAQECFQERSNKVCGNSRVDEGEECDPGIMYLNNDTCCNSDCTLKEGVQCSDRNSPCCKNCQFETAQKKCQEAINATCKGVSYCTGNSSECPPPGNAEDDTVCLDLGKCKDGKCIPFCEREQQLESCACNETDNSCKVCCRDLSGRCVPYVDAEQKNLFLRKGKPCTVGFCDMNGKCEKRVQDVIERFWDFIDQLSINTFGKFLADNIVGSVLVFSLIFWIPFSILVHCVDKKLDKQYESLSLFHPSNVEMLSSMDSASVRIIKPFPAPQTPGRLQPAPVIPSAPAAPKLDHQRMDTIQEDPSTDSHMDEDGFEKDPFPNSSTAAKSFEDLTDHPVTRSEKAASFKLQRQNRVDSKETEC

| Structure (SMILES) | inhibition |
| --- | --- |
| CNC(=O)C[C@H]1C(=O)N(c2ccc(OC)cc2)C[C@@H]1Cc1ccccc1 | -1.23% (inactive) |
| COc1ccc(S[C@]2(C(=O)N(C)C)CC(=O)N(c3ccc(OC)cc3)[C@@H]2c2ccc(OC)cc2)cc1 | 3.23% (inactive) |
| COC(CNC(=O)[C@H](Cc1ccccc1)NC1(C(=O)NC2CCCCC2)CCCCC1)OC | -1.27% (inactive) |
| CC(=O)Nc1ccc(C(=O)CSc2nnc(Cc3ccccc3)o2)cc1 | 2.43% (inactive) |
| CCOC(=O)[C@]12CCCC3=C1N(CCC3)C(=O)[C@@H](CC(=O)NCc1cccs1)C2 | 0.06% (inactive) |
| O=C(CN1CCCCCC1)Nc1ccc(S(=O)(=O)N2CCCCC2)cc1 | -1.57% (inactive) |
| CCC(=O)OCCCN1C(=O)CCC12CCC(c1ccccc1)CC2 (configuration not stated) | 0.25% (inactive) |
| CCOc1ccc(-c2n[nH]c(=S)n2/N=C/c2cc3c(cc2[N+](=O)[O-])OCO3)cc1 | -4.26% (inactive) |
| O=C(Cc1ncc(C(F)(F)F)cc1Cl)Nc1cccc(Br)c1 | 10.2% (active) |
| COc1cccc(CNc2nc(NCc3cccs3)nc3ccsc23)c1 | 0.1% (inactive) |
| CCS(=O)(=O)Nc1ccc(C2=NN(S(=O)(=O)c3ccc(F)cc3)C(c3ccco3)C2)cc1 (configuration not stated) | 3.46% (inactive) |
| Cc1c(C)c2ccc(OCC(=O)N3CCN(c4cccc(Cl)c4)CC3)cc2oc1=O | -9.1% (inactive) |
| Cc1ccccc1OS(=O)(=O)c1cccc([N+](=O)[O-])c1 | 3.53% (inactive) |
| COc1cc(/C=N/n2c(C)n[nH]c2=S)ccc1OCc1ccccc1 | 10.8% (active) |
| O=C(CN1CCC(NC(=O)NCc2ccccc2)CC1)Nc1ccc2c(c1)OCCO2 | -4.62% (inactive) |
| Cc1ccccc1C(=O)Nc1ccccc1Sc1ccccc1 | 10.4% (active) |
| N[C@@H](Cc1ccccc1)C(=O)N1CCC[C@@H]1C(=O)N1CCC2CCN(S(=O)(=O)c3ccccc3)CC21 (some centres not stated) | -3.15% (inactive) |
| O=C(NCCCc1ccccc1)[C@H](Cc1ccccc1)NC1(C(=O)NCCc2c[nH]c3ccccc23)CCC1 | 3.66% (inactive) |
| Cc1ccc([C@H]2C[C@H](O)[C@@H](n3cc(COC(=O)c4ccccc4)nn3)CN2C(=O)C2CCCCC2)cc1 | -1.37% (inactive) |
| Cc1ccc(C)c(NC(=S)NCC(c2cccnc2)N2CCOCC2)c1 (configuration not stated) | 4.64% (inactive) |
| O=C1[C@H]2[C@@H](c3ccc(C(F)(F)F)cc3)N[C@]3(CCCN(Cc4ccc(Br)cc4)C3=O)[C@H]2C(=O)N1Cc1ccccc1 | 13.7% (active) |
| CCCC1CCC2(CCCN2CCOC(=O)NCc2ccccc2)CC1 (configuration not stated) | -6.91% (inactive) |
| COC(=O)[C@H](C(C)C)N(CCCc1cn(Cc2ccccc2)nn1)S(=O)(=O)c1ccc(F)cc1Br | 2.02% (inactive) |
| CC[C@@]12C(=O)N(c3ccccc3)C(=O)N1[C@H](c1ccc(Br)cc1)[C@@H]1C(=O)N(C(C)(C)C)C(=O)[C@@H]12 | 8.73% (active) |
| CC(C)C(=O)Nc1cccc(NC(=S)NC(=O)C(c2ccccc2)c2ccccc2)c1 | 9.39% (active) |
| COc1ccc(-c2ccc(CN3C(CC(C)C)C(=O)N(Cc4cn(CC5CCCCC5)nn4)CCS3(=O)=O)cc2)cc1 (configuration not stated) | 9.87% (active) |

| Structure (SMILES) | inhibition |
| --- | --- |
| COC(=O)C1CN(Cc2cn(Cc3ccc(F)cc3)nn2)CCS(=O)(=O)N1Cc1ccc(Cl)cc1 (configuration not stated) | 1.41% (inactive) |
| COc1cccc(CNC(=O)C2CCCN(c3nc4ccccc4o3)C2)c1OC (configuration not stated) | 1.62% (inactive) |
| Cc1ccc(C(=O)NC23CC4CC(CC(C4)C2)C3)c(Cl)c1 | -1.94% (inactive) |
| COc1ccc(C2CC=C(C(=O)O)C(c3ccccc3F)N2S(=O)(=O)c2ccc(C)cc2)cc1OC (configuration not stated) | -3.14% (inactive) |
| O=C(CSc1nnc(SCc2ccc(Cl)cc2)s1)N/N=C/c1ccccc1Cl | 0.99% (inactive) |
| Cc1ccc(S(=O)(=O)c2c(COC(=O)c3cccc(Cl)c3)c(-c3ccccc3)nn2C)cc1 | -0.5% (inactive) |
| COc1ccc(CN(C)C(=O)CC(c2ccccc2)c2ccccc2)cc1 | 11% (active) |
| COc1ccc(OC)c(-c2c(=O)n(OCc3ccccc3Br)c3ccccc3[n+]2[O-])c1 | 0.86% (inactive) |
| O=c1c(-c2ccc(Cl)cc2)[n+]([O-])c2ccccc2n1OCc1nc2ccccc2[nH]1 | -12.2% (inactive) |
| CN(C)CC(=O)N[C@@H]1C[C@@H]2O[C@H](CO)CC[C@@H]2O[C@@H]1CCc1ccc(C#Cc2ccccc2)cc1 | 3.01% (inactive) |
| CC(C)(C)OC(=O)CNC(=O)c1[nH]cnc1C(=O)N[C@@H](Cc1ccccc1)C(=O)OCc1ccccc1 | 11.2% (active) |
| CCCCC(=O)N[C@@H]1CC[C@@]23CCCN2C(=O)CCC[C@H]3[C@H]1C | -6.42% (inactive) |
| O=C(CSc1nc2ccccc2o1)N/N=C/c1ccccc1C(=O)O | -4.58% (inactive) |
| c1csc(-c2nnc(SCc3nc4ccccc4[nH]3)o2)c1 | -10.2% (inactive) |
| CC(C)(C)c1ccc(C(=O)Nc2cc(Cl)c(Br)cc2C(=O)O)cc1 | 8.45% (inactive) |
| O=C(OC12CCCN(C1)/C(=C/c1cccnc1)C2)C1CCCC1 (configuration not stated) | 1.56% (inactive) |
| CCN(c1ccc(NC(=O)COC(=O)CCc2nc3ccccc3n2-c2ccccc2)cc1)C(C)C | 4.08% (inactive) |
| COc1ccc(C(=O)OCC(=O)NC(=O)CCSc2ccccc2)cc1 | 0.55% (inactive) |
| C=CC[C@@H](Cc1ccc(F)cc1)C(=O)OC[C@H]1CCCN1C(=O)[C@H](CC=C)CC(=O)N(CCO)Cc1ccccc1 | 1.4% (inactive) |
| Cc1ccc(-n2c(SCC(=O)Nc3ccc(S(=O)(=O)Nc4nccs4)cc3)nnc2-c2cccnc2)cc1 | 5.12% (inactive) |
| CCN1C(=O)[C@H]2[C@@H](c3ccc(C)cc3)N3C(=O)N(c4cccc(Br)c4)C(=O)[C@@]3(CC)[C@H]2C1=O | 1.14% (inactive) |
| CC(C)CNc1cccc2c1S(=O)(=O)N(Cc1cn(Cc3ccccc3C(F)(F)F)nn1)Cc1ccccc1O2 | -9.08% (inactive) |
| O=C(CSc1nc2ccccc2n1Cc1ccccc1Cl)N/N=C\c1c[nH]c2ccccc12 | 4.92% (inactive) |
| COC(=O)c1cccc(NS(C)(=O)=O)c1 | -1.45% (inactive) |
| O=[N+]([O-])c1ccc(N2CCN(S(=O)(=O)c3ccc4ccccc4c3)CC2)cc1NCc1ccco1 | -3.62% (inactive) |
| CN1[C@H](Cc2ccccc2)COc2cccc(N3CCSCC3)c2S1(=O)=O | -1.43% (inactive) |
